For orientation: AC50 means the concentration giving half of the maximal activity seen.

SMILES strings stand for the structures. Out of some 16,000 compounds screened, about 5,700 (36%) were called active. Another 24% or so got no clear call; they are omitted. This is one part of the list. A number with no mark means an inactive call. Calls come from the whole dose curve; as a rule, active = well fitted curve in the direction sought with a large enough effect; inconclusive = small, poorly fitted or top-dose-only effect, or effect the other way; inactive = no such curve, though single readings can be large or run the other way. Peptide text beside a SMILES is read from it. * marks the point of attachment. Cbz = O=C(OCc1ccccc1)*
% is set by controls: 0 for no effect and ±100 for the full control effect.

For this assay, the target named is Cytochrome P450 1A2 (Homo sapiens) (UniProt P05177). Description: Cytochrome panel assay with activity outcomes. The settings on record: recombinant CYP, pro-luciferin dealkylation, luminescence, p450-cyp1a2; series mostly up to 57.1 µM.
Chain of Cytochrome P450 1A2 (Homo sapiens) (P05177 whole entry, looked up): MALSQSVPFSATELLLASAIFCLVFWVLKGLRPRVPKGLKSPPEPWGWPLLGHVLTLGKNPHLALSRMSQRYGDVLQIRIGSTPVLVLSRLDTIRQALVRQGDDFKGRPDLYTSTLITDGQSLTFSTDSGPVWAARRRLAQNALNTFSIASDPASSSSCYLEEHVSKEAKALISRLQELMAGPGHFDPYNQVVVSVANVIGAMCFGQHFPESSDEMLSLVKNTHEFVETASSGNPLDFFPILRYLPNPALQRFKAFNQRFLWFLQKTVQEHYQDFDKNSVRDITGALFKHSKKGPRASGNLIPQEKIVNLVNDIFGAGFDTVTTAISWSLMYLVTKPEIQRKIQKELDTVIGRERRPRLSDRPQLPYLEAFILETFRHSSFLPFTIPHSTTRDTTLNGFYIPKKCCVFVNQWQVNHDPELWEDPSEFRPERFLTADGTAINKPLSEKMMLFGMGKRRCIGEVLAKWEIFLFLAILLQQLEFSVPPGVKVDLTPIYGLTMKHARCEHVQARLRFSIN
In the case of `CN[C@@H]1[C@H](O[C@H]2[C@@H](O[C@@H]3[C@@H](O)[C@@H](O)[C@@H](N=C(N)N)[C@@H](O)[C@@H]3N=C(N)N)O[C@@H](C)[C@]2(O)CO)O[C@H](CO)[C@@H](O)[C@@H]1O`, the activity, negative = inhibition was -4.23% [at 25.6 µM].

As for `COc1ccc([C@H]2Sc3ccccc3N(CCN(C)C)C(=O)[C@H]2OC(C)=O)cc1`, the AC50 result is “inactive”.

In the case of `O=C(Nc1ccccc1)N1CCCC2(CCN(C(=O)c3ccco3)CC2)C1`, the AC50 is 20 µM (active).

On to `COc1ccc(NC(=O)C(F)(F)F)cc1OC`, for which the AC50 is 12.6 µM (active).

On to `COCC(=O)N1CCC2(CC1)CCN(C(=O)Nc1cccc(F)c1)CC2`, for which the AC50 entry was “inactive”.

As for `Cc1nc2cncnc2n(Cc2ccc(F)cc2)c1=O`, the AC50 was 10 µM (active).

With `Cc1nc(SCC(=O)c2ccc(Cl)s2)c2oc3ccccc3c2n1`, the AC50 is 0.141 µM (active).

As to `O=C(O)c1nn(-c2ccccc2-c2n[nH]c(=O)[nH]c2=O)c(=O)[nH]c1=O`, the activity, negative = inhibition was -21.2% [at 11.4 µM].

In the case of `COc1ccc(-n2c(=O)c(-c3ccccc3)nc3cnc(N4CCNCC4)nc32)cc1`, the AC50 was 15.8 µM (active).

Regarding `O=C1/C(=C\c2ccc(Br)o2)SC(=Nc2ccccc2)N1c1ccccc1`, the AC50 was 0.126 µM (active).

Take `CC1Cc2ccccc2N1C(=O)CN1C(=O)COc2ccccc21` (centres undefined): the AC50 result was “inactive”.

With `C=CCNc1nc(SCC=C)nc2ccsc12`, the AC50 was 0.501 µM (active).

In the case of `COCc1nnc(NC(=O)c2ccc(S(=O)(=O)N3CCCCCC3)cc2)o1`, the AC50 entry is “inactive”.

As to `Cc1ccc(CS(=O)(=O)Cc2ccc(C(=O)NCC3CCCO3)o2)cc1` (centres undefined), the AC50 result is “inactive”.

On to `NCCC(=O)NCCc1cnc[nH]1`, for which the AC50 result was “inactive”.

Turning to `CC(C)NC(=O)c1ccccc1NC(=O)/C=C/c1ccc([N+](=O)[O-])cc1`, the AC50 entry is “inactive”.

As for `CN(C)c1ccc(-c2ccc3ncnc(N(C)C)c3c2)cc1`, the AC50 was 0.158 µM (active).

For `CC(C)n1c(=O)c2c(O)cc(=O)oc2c2ccccc21`, the AC50 is 5.01 µM (active).

In the case of `C[C@@H](CCc1ccc(O)cc1)NCCc1ccc(O)c(O)c1`, the AC50 result is “inactive”.

Take `O=C(O)CCc1c2ccc(=O)c(O)c-2oc2c(O)c(O)ccc12`: the activity, negative = inhibition is -3.96% [at 2.29 µM].

For the compound `Cc1ccc(CS(=O)(=O)CCC(=O)NCCCOC(C)C)cc1`, the AC50 entry was “inactive”.

For the compound `CCN1CCN(C(=O)N[C@H](C(=O)N[C@@H]2C(=O)N3[C@@H]2SC(C)(C)[C@@H]3C(=O)O)c2ccccc2)C(=O)C1=O`, the activity, negative = inhibition was -2.8% [at 25.6 µM].

With `CC1(C)CC(=O)C2=C(C1)Oc1nc3ccccc3cc1C2C(C#N)C#N` (centres undefined), the AC50 is 22.4 µM (active).

Turning to `COc1ccc(CNc2ccnc(-c3ccccc3OC)n2)c(OC)c1`, the AC50 was 5.01 µM (active).

As to `Cc1ccccc1OCCNc1ccc(C(F)(F)F)cc1[N+](=O)[O-]`, the AC50 was 0.891 µM (active).

With `N#Cc1cccc(-c2nc(NCc3cccnc3)c3ccccc3n2)c1`, the AC50 is 0.251 µM (active).

In the case of `CCCn1nnnc1NC(=O)COc1ccc(Cl)cc1C`, the AC50 is 14.1 µM (active).

Consider `CO[C@@H]1COC(=O)C/C=C\[C@@H](C)[C@H](OC)COC(=O)[C@H](COCc2ccccc2)NC(=O)C/C=C\[C@H]1C`, for which the activity, negative = inhibition was -0.402% [at 11.4 µM].

For the compound `Cc1cc(-c2cc(-c3ccc(Cl)cc3)nc(N)c2C#N)co1`, the AC50 is 8.91 µM (active).

For the compound `CCN1C(=O)[C@H]2[C@H]3[C@H](O)[C@H](O)C/C(=N/OCC(C)C)[C@H]3CC[C@@H]2C1=O`, the activity, negative = inhibition is -1.29% [at 11.4 µM].

Regarding `Clc1ccc(C(c2nnnn2C2CCCC2)N2CCN(Cc3ccncc3)CC2)cc1` (centres undefined), the AC50 is 10 µM (active).

`C=CCNc1nc(Cl)nc(Nc2ccc(OC)cc2)n1`: the AC50 was 2.51 µM (active).

Regarding `CCOC(=O)C1C(=O)C=C(/C=C/c2ccccc2)CC1c1ccc(Cl)cc1` (centres undefined), the AC50 was 5.01 µM (active).

Regarding `Cc1cc(C)cc(N2C(=O)CC(Sc3nnnn3-c3ccccc3)C2=O)c1` (centres undefined), the AC50 entry is “inactive”.

For the compound `Cc1nnc(NS(=O)(=O)c2ccc(N)cc2)s1`, the AC50 entry was “inactive”.

On to `Cc1n[nH]c(C)c1N=Nc1cc(Cl)ccc1Cl`, for which the AC50 is 0.178 µM (active).

In the case of `Cc1ccc(NC(=S)Nc2ccc(Br)cc2)cc1`, the concentration at half-maximal activity (AC50) was 3.55 µM (active).

On to `O=C(NCc1cccnc1)[C@@H]1[C@@H](C(=O)O)[C@H]2CC[C@@H]1O2`, for which the activity, negative = inhibition was -11% [at 11.4 µM].

For the compound `COc1cc(NS(=O)(=O)c2ccc(N)cc2)nc(OC)n1`, the AC50 result is “inactive”.

In the case of `CN(C)CCC=C1c2ccccc2C=Cc2ccccc21`, the AC50 result is “inactive”.

In the case of `Nc1c(O)cccc1C(=O)C[C@@H](N)C(=O)O`, the AC50 entry was “inactive”.

With `CC(C)[C@H](NC(=O)OCc1ccccc1)C(=O)N[C@H](C=O)Cc1ccccc1` (Cbz-Val-Phe-aldehyde), the AC50 result was “inactive”.

For the compound `O=C(NC1(C(F)(F)F)NC(=O)N(Cc2cccnc2)C1=O)c1ccccc1` (centres undefined), the concentration at half-maximal activity (AC50) is 6.31 µM (active).

Take `COc1cccc(Nc2ncc3ncc(=O)n(Cc4cccs4)c3n2)c1`: the AC50 was 1.58 µM (active).

On to `O=C(c1csnn1)N1CCC2(CC1)CCN(C(c1ccccc1)c1ccccc1)CC2`, for which the AC50 entry was “inactive”.

In the case of `CN(C(=O)CN(CCO)CC(=O)N(C)C(C)(C)Cc1ccccc1)C(C)(C)Cc1ccccc1`, the AC50 entry is “inactive”.

Take `CCSc1ccc2c(c1)N(CCCN1CCN(C)CC1)c1ccccc1S2`: the AC50 is 0.316 µM (active).

Regarding `CCOC(=O)c1[nH]c2ccc(OC)cc2c1NC(=O)c1ccc2c(c1)OCO2`, the AC50 is 2.24 µM (active).

For `O=C(c1cnccn1)N1CCC2(CC1)CN(Cc1nccs1)C2`, the AC50 result was “inactive”.

On to `CCOC(=O)N1CCN(C(=O)CN(C)S(=O)(=O)c2ccc3c(c2)C(C)(C)C(=O)N3C)CC1`, for which the AC50 entry was “inactive”.

With `CCOc1ccccc1NC(=O)CCC(=O)O`, the AC50 result is “inactive”.

Consider `CC(C)N1CCN(c2ccc(OC[C@@H]3CO[C@@](Cn4cncn4)(c4ccc(Cl)cc4Cl)O3)cc2)CC1`, for which the AC50 entry is “inactive”.

On to `CN(C)CCCN1CC(C(=O)O)CC1=O` (centres undefined), for which the AC50 result is “inactive”.

As to `CCCCCCCCCCCC(=O)O[C@H](CC(=O)O)C[N+](C)(C)C`, the AC50 entry is “inactive”.

Turning to `COc1ccc(C(=O)NC(C)c2cc(OC)c(OC)cc2Br)cc1` (centres undefined), the AC50 is 14.1 µM (active).

On to `CCCCN1C(=O)NC(NC(=O)c2ccco2)(C(F)(F)F)C1=O` (centres undefined), for which the AC50 entry is “inactive”.

For the compound `CN1C(=C2C(=O)OC(C)(C)OC2=O)Sc2ccccc21`, the AC50 is 11.2 µM (active).

For `COc1c(O[C@H]2O[C@@H](CO)[C@@H](O)[C@@H](O)[C@@H]2O)cc2c(c1OC)-c1ccc(SC)c(=O)cc1[C@H](NC(C)=O)CC2`, the AC50 result is “inactive”.

Regarding `COc1cccc(Cn2c(=O)cnc3cncnc32)c1`, the AC50 is 15.8 µM (active).

As for `Cc1ccccc1N1CCN(C(=O)c2ccccc2NC(=O)/C=C\C(=O)O)CC1`, the AC50 result was “inactive”.

Regarding `C[C@@](N)(C(=O)O)c1ccc(S(=O)(=O)O)cc1`, the AC50 result was “inactive”.

With `COc1ccc(-c2nc3cnc(N4CCN(C)CC4)nc3n(CCC#N)c2=O)cc1`, the AC50 result is “inactive”.

For the compound `Cc1ccc2c(c1)N(CCC(=O)NCc1cccnc1)C(=O)CO2`, the AC50 was 3.16 µM (active).

For `CC[C@H](C)N(C)C(=O)c1cc2ccccc2c(-c2ccccc2Cl)n1`, the AC50 entry is “inactive”.

In the case of `Cc1cc(C)cc(C(=O)N(NC(=O)Nc2ccc(Cl)cc2)C(C)(C)C)c1`, the AC50 entry was “inactive”.

For `CC1(CCC#N)N=C(SCCC#N)N(c2ccccc2)C1=O` (centres undefined), the AC50 result was “inactive”.

Take `c1cc(NC2CC2)nc(-c2ccoc2)n1`: the AC50 was 0.251 µM (active).

With `CCOC(=O)C1CCCN(C(=O)C2CCN(S(=O)(=O)N3CCC4(CC3)OCCO4)CC2)C1` (centres undefined), the AC50 entry was “inactive”.

Turning to `COc1ccccc1-c1c(C)oc2c(CN3CCN(CCO)CC3)c(O)ccc2c1=O`, the AC50 result is “inactive”.

For `CCCC(=O)NNC(=O)Nc1ccccc1`, the AC50 entry was “inactive”.

For the compound `Cc1ccc2nc(Cc3ccc(N)cc3)[nH]c2c1`, the AC50 is 3.98 µM (active).

With `CC(=O)N1CCC[C@@]2(CCN(Cc3ccccc3)C2)C1`, the AC50 entry was “inactive”.

`CN/C(=C\[N+](=O)[O-])NCCSCc1csc(CN(C)C)n1`: the activity, negative = inhibition is -4.81% [at 25.6 µM].

`O=C(O)c1nnsc1-c1csnn1`: the activity, negative = inhibition was -3.7% [at 11.4 µM].

`COc1ccc(-n2c(=O)c(C)nc3cnc(Nc4cccc(OC)c4)nc32)cc1`: the AC50 was 15.8 µM (active).

With `Cc1ccc(/C=C/c2nnc(-c3cccs3)o2)cc1`, the AC50 was 8.91 µM (active).

`Cc1cccc(CNc2ncncc2-c2cccc(C#N)c2)c1`: the AC50 is 2.51 µM (active).

As for `Cc1cc(C(C)(C)C)cc(CNC2CCCCC2)c1O`, the half-maximal activity concentration (AC50) is 3.16 µM (active).

Consider `O=C(N/N=C/c1ccc(Br)s1)c1ccccc1[N+](=O)[O-]`, for which the AC50 was 14.1 µM (active).

As to `Cc1cc2c(nc1C)CCCN2C[C@@H](O)CN1CCN(C)CC1`, the activity, negative = inhibition is -2.48% [at 11.4 µM].

With `Cc1c(NC(=O)Cn2ccc([N+](=O)[O-])n2)c(=O)n(-c2ccccc2)n1C`, the AC50 entry is “inactive”.

Regarding `CO[C@H]1COC(=O)C/C=C\[C@H](C)[C@@H](NS(=O)(=O)c2ccc(C)cc2)COC(=O)CCC[C@@H]1C`, the activity, negative = inhibition was 1.16% [at 11.4 µM].

Take `S=c1nc(-c2ccccc2)oc2c1CCCC2`: the half-maximal activity concentration (AC50) was 0.562 µM (active).

Turning to `Cc1cc2ccccn2c1C(=O)c1ccc(Cl)cc1`, the AC50 is 3.16 µM (active).

Consider `O=C(NCCc1ccccc1)c1noc2c1CCc1ccccc1-2`, for which the AC50 is 1.26 µM (active).

As for `COC(=O)C/C=C\[C@H](C)[C@@H](OC)c1ccccc1Br`, the activity, negative = inhibition was -0.474% [at 11.4 µM].

On to `CC(C/C=N/NC(=O)COc1cc(Cl)ccc1Cl)c1ccccc1` (centres undefined), for which the AC50 is 0.562 µM (active).

As to `CC(C)CN1CCCC2(CCN(C(=O)c3cnccn3)CC2)C1`, the AC50 result was “inactive”.

With `O=C(CSc1nc2ccccc2s1)NNC(=S)Nc1ccc(Br)cc1`, the AC50 was 5.01 µM (active).
